AddAB inh: less growth of phage-infected E. coli with AddAB; E. coli expressing H. pylori AddAB, absorbance growth; inhibition, % at 11.9 µM; hit rate 0.29% among 330,000; in the data active means inhibition above about 12%;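 further: 0% = vehicle wells of infected cells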
phage Ecoli inh: E. coli growth loss with phage present | growth absorbance | inhibition, % at 11.9 µM | hit rate 0.26% among 360,000 | AID 651602; in the data active means inhibition above about 11%
Tat export inh: blocks Tat-dependent protein export in E. coli. E. coli MC4100 TorA-mCherry Tat export, fluorescence. inhibition, % at 10 µM. hit rate 0.036% among 340,000;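 active means mean replicate inhibition at least 50% and at least half of replicates individually reaching 50%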;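 further: exported cargo escapes ClpAP degradation while cytoplasmic cargo is degraded and loses fluorescence; 0% = median of neutral control wells and 100% = median of NaSCN control wells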
E coli growth-1: reduces bacterial viability in AddAB counter-screen; E. coli V3065 growth, OD600 absorbance, 18 h; hit rate 0.27% among 330,000; inhibition, % at 11.9 µM;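 active means inhibition above the campaign's mean inhibition across all tested compounds plus 3 SD, cut at about 9.9% in these data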;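 further: uninfected addAB+ strain grown without phage in ampicillin broth; 0% = DMSO wells and 100% = ciprofloxacin 0.95 µg/ml wells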
E coli growth-2: E. coli growth inhibition; hit rate 0.21% among 330,000; Escherichia coli growth, OD600, 23 h; hits give low values; OD600 absorbance (no concentration beside the values);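 active means OD600 absorbance below the run mean of sample wells minus 3.6 SD, in any replicate, cut at about 0.56 in these data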
RecBCD conf: growth loss of phage-infected V66 E. coli, RecBCD confirmation screen; hit rate 45% among 890; shares compounds with phage Ecoli inh; inhibition, % at 11.9 µM; AID 651982; E. coli V66 + T4 2- phage, growth OD;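 active means mean inhibition over triplicates exceeding the hit threshold derived in the original primary screen, cut at about 11% in these data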
Ecoli viability: counter-screen for RecBCD inhibitors: inhibitors of bacterial viability; shares compounds with phage Ecoli inh; E. coli viability, absorbance (OD) growth; inhibition, % at 11.9 µM; hit rate 29% among 890; AID 651983; in the data active means inhibition above about 20%;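 further: E. coli strain V66 grown with compound alone and no phage infection; 0% = bacteria with DMSO vehicle only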
AddAB phage OD: growth loss of phage-infected AddAB E. coli, RecBCD counter-screen. shares compounds with phage Ecoli inh. E. coli expressing H. pylori AddAB + T4 phage, OD growth; gene 2 mutant T4, recBCD-deleted host. inhibition, % at 11.9 µM. hit rate 45% among 890. AID 651984;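 active means mean inhibition above the solvent-only control wells' mean plus 3 SD, cut at about 22% in these data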;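 further: higher means less bacterial growth from phage killing when AddAB is blocked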
The depositor's hits bear a star; · = not tested or not shown. Sampled rows, rich in hits. Any-hit rate of the full collection: about 0.5%.

SMILES | AddAB inh | phage Ecoli inh | Tat export inh | E coli growth-1 | E coli growth-2 | RecBCD conf | Ecoli viability | AddAB phage OD
CSC1SCC2C(=O)N(C)C(C(C)C)C(=O)OCC(NC(=O)c3cnc4ccccc4n3)C(=O)NC(C)C(=O)N(C)C1C(=O)N(C)C(C(C)C)C(=O)OCC(NC(=O)c1cnc3ccccc3n1)C(=O)NC(C)C(=O)N2C (configuration not stated) | · | 99* | 37 | · | · | 89* | 92* | 81*
O=C(Nc1ccc(F)cc1)Nc1cc(OCC(F)(F)F)cc(OCC(F)(F)F)c1 | 4 | 12* | -6 | 3 | 0.68 | 2 | 3 | 6
COc1cc(C(=O)NCC(=O)NN=Cc2ccc(-c3cccc([N+](=O)[O-])c3)o2)cc(OC)c1OC | · | · | · | · | 0.66 | · | · | ·
CON=C(C(=O)NC1C(=O)N2C(C(=O)O)=C(CSc3nc(=O)c(=O)[nH]n3C)CSC12)c1csc(N)n1 (configuration not stated) | · | 102* | -22 | · | · | 102* | 103* | 103*
Cc1ccc(CNC(=O)c2ccccc2-n2cnnn2)cc1 | 1 | 1 | 3 | 0 | 0.68 | · | · | ·
NS(=O)(=O)c1ccc(-c2ccc(/C=C3\C(=O)Nc4ccccc43)o2)cc1 | 3 | · | · | -1 | · | · | · | ·
O=C(CSc1nn(-c2ccc(F)cc2)c(=S)s1)NC(=O)NCc1ccco1 | 1 | 2 | 0 | 0 | 0.66 | · | · | ·
C/C(CC(=O)Nc1ccc([N+](=O)[O-])cc1)=N/NC(=O)C1C2CCCCC21 (configuration not stated) | -1 | 6 | -3 | -2 | · | · | · | ·
CO/N=C(\C(=O)N[C@@H]1C(=O)N2C(C(=O)O)=C(COC(N)=O)CS[C@H]12)c1ccco1 | -3 | 63* | 1 | 0 | · | 93* | 98* | 81*
Cc1ccc(NC(=S)Nc2ccc(OC(F)F)c(Cl)c2)cc1F | 2 | 11* | 6 | 1 | 0.63 | 6 | 7 | 5
O=[N+]([O-])c1cc([N+](=O)[O-])c(Oc2c(Cl)cccc2Cl)cc1NN1CCCCC1 | 4 | 13* | 1 | 0 | 0.71 | -3 | -4 | -1
COc1ccc(NC(=O)CCNC(=O)c2ccccc2Cl)cc1OC | 0 | 2 | 0 | 1 | 0.66 | · | · | ·
CCNC(=S)NNC(=S)NCc1ccccc1 | 10 | 11* | -5 | 2 | 0.72 | 4 | 3 | 9
Cc1cn(CC(=O)NCCCn2ccnc2)c(=O)[nH]c1=O | · | 4 | -5 | · | · | · | · | ·
CC(C)C[C@H](NC(=O)N1CCCCCC1)C(=O)O | 1 | 55* | -6 | -1 | 0.67 | 1 | 0 | -2
Nc1nc(=S)c2ncn(C3CCCCC3)c2[nH]1 | · | 2 | -8 | · | 0.68 | · | · | ·
C#CCOCCOCCOCCNc1nc(N2CCOCC2)nc(N2CCN(C(=O)C(CCC(=O)O)n3cc(C(N)CCCCN)nn3)CC2)n1 (configuration not stated) | · | · | · | · | 0.69 | · | · | ·
COc1ccc(C)cc1N=Nc1ccc(O)c2ncccc12 | · | 18* | -7 | · | 0.73 | 6 | 8 | 19
CCC[C@@H](CN1CCC[C@H]1CN1C(N)=NC[C@H]1C(C)C)N1C[C@@H]([C@H](C)CC)N(CCCC2CCCC2)C1=N | 2 | 1 | 10 | 1 | 0.65 | · | · | ·
Cc1ccc(/C=C/C(=O)c2ccccc(=O)c2O)c(C)c1 | 7 | 13* | 1 | 2 | 0.67 | 4 | 6 | 1
CCN(CC)c1ccc(C(=C2C=CC(=[N+](CC)CC)C=C2)c2ccccc2)cc1 | · | 79* | 64* | · | · | 73* | 80* | 83*
CCc1nnc(NN=Cc2ccc(N3CCC(C)CC3)c([N+](=O)[O-])c2)n1N | · | · | · | · | 0.71 | · | · | ·
O=C(c1ccc(NC2=NC3CS(=O)(=O)CC3S2)cc1)N1CCN(Cc2ccccc2)CC1 (configuration not stated) | -3 | 13* | 1 | -1 | 0.71 | -3 | -3 | 0
O=C(c1ccco1)N1N=C2CCCCCC2C1(O)C(F)(F)F (configuration not stated) | 0 | 2 | -13 | 2 | 0.69 | · | · | ·
O=C(Nc1ccccn1)C(c1ccccc1)c1ccccc1 | · | 12* | · | · | · | -5 | -5 | -3
SMILES | AddAB inh | phage Ecoli inh | Tat export inh | E coli growth-1 | E coli growth-2 | RecBCD conf | Ecoli viability | AddAB phage OD
O=C(CCSc1nc2ccccc2s1)N/N=C/c1c(O)ccc2ccccc12 | 8 | 17* | -6 | 12* | · | 7 | 10 | 18
O=C(Cn1ccccc1=S)c1ccc(Cl)c(Cl)c1 | 8 | 3 | · | 3 | 0.62 | · | · | ·
Cc1ccccc1-c1nc(NC(C)C)nc2ccsc12 | · | 3 | · | · | · | · | · | ·
O=C(/C=C/c1ccc([N+](=O)[O-])cc1)c1ccccc(=O)c1O | · | 16* | 11 | · | · | 10 | 12 | -1
C=CCn1c(=O)c(C(=O)NCCc2ccccc2)c(O)c2ccccc21 | 10 | 13* | 7 | 13* | 0.65 | 6 | 10 | 8
CCOC(=O)c1ccc(NC(=O)CSc2nc3ncccc3[nH]2)cc1 | 11 | 11* | -6 | 8 | 0.56 | 4 | 6 | 10
CCCCCCCCn1c2c(c(=N)c3ccccc31)CCC2 | · | 8 | -1 | · | 0.59 | · | · | ·
O=C(O)c1ccccc1C(=O)Nc1ccc(Oc2cccc(C(F)(F)F)c2)nc1 | 0 | 2 | -1 | 1 | 0.72 | · | · | ·
CCC(=O)Nc1ccc(CCC(=O)N2CCCC2)cc1 | 2 | 24* | 3 | 0 | 0.66 | -2 | -3 | 0
O=C(Oc1c(Br)cc([N+](=O)[O-])cc1Br)c1cccnc1 | 10 | 13* | 22 | 6 | 0.48* | 14* | 17 | 18
COc1ccc(Cl)cc1N(CC(=O)NCc1ccccn1)S(=O)(=O)c1ccc(C)cc1 | · | 3 | · | · | · | · | · | ·
COc1cccc(C2c3c(oc4ccccc4c3=O)C(=O)N2CCCN2CCOCC2)c1 (configuration not stated) | 2 | 15* | 29 | 2 | 0.68 | -2 | -2 | -6
CN(C)CCNc1cccc2sc3ccc(O)cc3c(=O)c12 | · | 13* | · | · | · | -3 | -3 | 3
C/C(=N\NC(=O)C1CC1)c1ccc(OC(F)F)cc1 | 3 | 1 | -9 | 1 | · | · | · | ·
FC(F)(F)c1cnc(Sc2nnc(-c3cccs3)n2CC2CCCO2)c(Cl)c1 (configuration not stated) | -2 | 2 | -1 | -2 | 0.67 | · | · | ·
O=[N+]([O-])c1ccc(O)c(C2CCCCC2)c1 | · | 12* | -5 | · | 0.19* | 7 | 12 | 17
Cn1ccc(=O)c2cc([N+](=O)[O-])ccc21 | · | 15* | · | · | · | 9 | 11 | 99*
N#CCCN(C(=O)COC(=O)C1=NNC(=O)CC1)c1ccccc1 | 1 | 11* | -5 | 0 | 0.61 | -2 | -3 | -5
CS(=O)(=O)N1CCN(c2ccccc2NC(=O)c2ccc([N+](=O)[O-])o2)CC1 | 1 | 1 | 0 | 0 | 0.69 | · | · | ·
Cc1ccc(NC(=O)C(c2ccccc2)c2ccccc2)nc1 | 2 | 2 | 6 | 2 | 0.68 | · | · | ·
NC(=O)C1CCN(CC(=O)NCc2ccccc2)CC1 | -1 | 3 | -2 | -1 | 0.72 | · | · | ·
